# High-throughput results (PubChem BioAssay)
# Only some compounds are listed: those with a hit (about 9.9% of all), similar ones and a draw of the others.
# SW480 rerep – DNA re-replication induction in SW480 cells | AID 624297 | Potency, µM (doses to about 46.1 µM), inactives show at the highest dose re-replication activation, most hits filed as activators | SW480 DNA re-replication, Hoechst DNA content imaging, 48 h | 1.8% of 340,000 active; also: potency is read from the fitted curve at half-maximal effect; % of control where 0% means no effect; nearly all actives have a fitted effect of over 55% in size
#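 Image-based read-out: total Hoechst fluorescence of nuclei (405 nm excitation, 500-530 nm emission), with hits raising the fraction of high-intensity nuclei. SW480 colon cells incubated 48 hr with compounds at 37 C.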
# IL-1B inflam inh – blocks inflammasome-driven IL-1 beta release; AID 743279; activity change, % at 57.5 µM; 4.7% of 360,000 active; THP-1 LPS/ATP IL-1B secretion, AlphaLISA, 16 h; active compounds read low; in the data active = activity change below about -50%; inconclusive = mostly about -30% to -49%; also: % is scaled to controls: 0 for no effect and ±100 for the full control effect
#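 THP-1 cells pretreated 1 hr with compounds (up to 57.5 uM final), then stimulated with LPS (250 ng/mL final) plus ATP (1.25 mM final); secreted IL-1B measured by AlphaLISA after 16 hr, decreased signal indicating inhibition.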
# KB-3-1 tox – kills parental KB-3-1 adenocarcinoma cells; KB-3-1 viability, CellTiter-Glo ATP luminescence, 72 h; Potency, µM (highest dose often 46.1 µM), usual class: cytotoxic; 1.4% of 400,000 active; AID 1347075; also: potency is read from the fitted curve at half-maximal effect; % is scaled to controls: 0 for no effect and ±100 for the full control effect; nearly all actives have a fitted effect of over 60% in size
#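 72 h, 37 °C compound treatment of KB-3-1 parental cells; CellTiter-Glo added, 10 min, luminescence read. Data corrected against DMSO-only plates and normalized before curve fitting.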
# MCF10A rerep – DNA re-replication induction in MCF 10a cells | MCF 10A DNA re-replication, Hoechst nuclear intensity, 48 h | 2.9% of 350,000 active | Potency, µM (top dose mostly 46.1 µM), inactives show at the top dose activity, positive = re-replication, hits mostly activators; also: potency is read from the fitted curve at half-maximal effect; % of control where 0% means no effect; nearly all actives have a fitted effect of over 50% in size
# KB-V1 cytotox – kills drug-selected multidrug resistant KB-V1 cells; KB-V1 MDR cells viability, CellTiter-Glo, 72 h; Potency, µM (highest dose often 46.1 µM), actives largely listed as cytotoxic; 3.4% of 400,000 active; also: potency is read from the fitted curve at half-maximal effect; % is scaled to controls: 0 for no effect and ±100 for the full control effect; nearly all actives have a fitted effect of over 60% in size
#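 KB-V1, DMEM (no phenol red) + 10% FBS; cpd pin-transferred, titration series; 72 h, 37 degrees C; CellTiter-Glo, luminescence. Data normalized, curve-fit.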
# The depositor's hits bear a star; i = inactive; ? = inconclusive; / = no result given; [ ] = dose if it differs, or a comment. Unless noted, calls follow the shape of the dose curve; as a rule, active = well fitted curve in the direction sought with a large enough effect; inconclusive = small, poorly fitted or top-dose-only effect, or another doubt; inactive = no such curve, though single readings can be large; an effect the other way counts as inactive or inconclusive.
SMILES,SW480 rerep,IL-1B inflam inh,KB-3-1 tox,MCF10A rerep,KB-V1 cytotox
Cc1cc(Nc2ccc3c(c2)OCCO3)c2ccccc2n1,0%,-16,i,10%,i
COc1cc(OC)cc(C(=O)NCCCCCCNC(=O)c2cc(OC)cc(OC)c2)c1,?,28,i,2%,18µM*
CCOC(=O)Cc1[nH]nc2c1C(c1cccc(OC)c1OC)C(C#N)=C(N)O2 (centres undefined),4%,-9,i,?,i
Cc1ccc(C(=O)NCC(=O)OCC(=O)c2ccc(Br)s2)cc1,0%,13,i,0%,i
C=C(C)CNC(=S)N/N=C(\C)c1ccc(-n2ccnc2)cc1,-5%,-7,i,?,15µM*
O=C(Nc1ccc(Cl)c(Cl)c1)c1cccc(S(=O)(=O)NCc2cccnc2)c1,-7%,-82*,i,?,i
Cc1sc2ncn(CC(=O)NCC3COc4ccccc4O3)c(=O)c2c1S(=O)(=O)N1CCCCC1 (centres undefined),0%,11,i,20%,?
Clc1ccc(-c2nnc(-c3ccco3)nc2N2CCCCC2)cc1,-2%,-24,i,?,18µM*
CCOC(=O)C1(Cc2cccc(OC)c2)CCN(CC=C(C)C)CC1,-8%,-13,i,1%,?
O=C1/C(=C/c2c[nH]c3ccccc23)CCC/C1=C\c1c[nH]c2ccccc12,?,-4,?,21µM*,?
CN(C)S(=O)(=O)c1cccc(NC(=O)CSc2nc3c(cc2C#N)C(=O)CC(C)(C)C3)c1,16µM*,-58*,21µM*,15µM*,16µM*
CCC(C)Sc1ccc(-c2nc3ccc(C)cn3c2NCc2ccccc2)cc1OC (centres undefined),?,-100*,i,6.5µM*,?
Cc1ccc(C(=O)N2CCN(c3ccc([N+](=O)[O-])c(NCc4cccnc4)c3)CC2)cc1,2%,?,i,7%,?
CC(C)(C)C(=O)OCOC(=O)[C@@H]1N2C(=O)[C@@H](NC(=O)[C@H](N)c3ccccc3)[C@H]2SC1(C)C,-8%[20.6 µM],/,/,0%[20.6 µM],/
CCOc1ccc(NC(=O)CN(C)C(=O)c2sc3ccccc3c2Cl)cc1OCC,-1%,4,i,10%,i
COc1cc(/C=C/C(=O)N(C)CC(=O)Nc2ccccc2SC)cc(OC)c1OC,-5%,14,i,4%,13µM*
O=C1c2ccc(-c3nc4ccccc4o3)cc2C(=O)N1Cc1ccccc1,3%,15,i,6%,7.3µM*
O=C(CSc1nnc(CNc2ccccc2)o1)c1ccc2c(c1)OCCO2,3%,-68*,i,-4%,i
COc1ccc(CNC(=O)C/C(C)=N/NC(=O)Cc2ccc(OC)c(OC)c2)cc1,-31%,13,i,-3%,i
CN(CC(=O)Nc1ccc(Cl)c(Cl)c1)Cc1nnc(-c2ccc(F)cc2)o1,0%,-58*,i,-1%,?
CC1(C)Cc2ccccc2C(N/N=C/c2ccc(Cl)cc2)=N1,4%,-6,?,?,15µM*
COc1ccc(OC)c(C2=Nn3c(nnc3C3CCCCC3)SC2)c1,-2%,-14,i,7%,?
Cc1cccc(N2CCN(C(=O)C3CCN(c4ncnc5c4nc4n5CCCCC4)CC3)CC2)c1C,-2%,-15,?,?,i
CN1c2ccccc2C(O)=C(C(=S)Nc2ccc(F)c(Cl)c2)S1(=O)=O,2%,-3,16µM*,?,16µM*
Nc1c(C(=O)N2CCOCC2)sc(=S)n1-c1ccccc1,-12%,-9,i,21%,?
SMILES,SW480 rerep,IL-1B inflam inh,KB-3-1 tox,MCF10A rerep,KB-V1 cytotox
CN(C)CCCNc1c2c(nc3ccccc13)CCC2,-13%,-69*,?,4%,i
O=C(O)c1ccc(N2C(=O)/C(=C\c3ccccc3)N=C2c2ccccc2)cc1,?,-73*,i,?,i
Cc1ccc(S(=O)(=O)N2CCCC2CNC(=O)C(=O)NCc2cccs2)cc1 (centres undefined),?,10,?,18%,13µM*
Cc1ccc(Cl)cc1NC(=O)c1cc2ccccc2cc1O,?,-90*,9.2µM*,7.3µM*,?
O=C(NNc1nc(-c2ccccc2)cs1)c1ccco1,18µM*,-14,i,3%,i
Cc1ccc2[nH]c(=O)c(CN(CCCN(C)C)C(=O)Nc3ccc(Cl)cc3)cc2c1,?,-54*,?,7%,i
